For some of these results: Measured potencies and affinities stand elsewhere.

Results on eleven compounds are retold here after ChEMBL document CHEMBL3988442, “University of Dundee, Small-Polar-MMV Screening Library” (2021).

Holding throughout (design): scale not given: direction of the effect not stated beside the values
Assay [1] concerns the target Protein translocase subunit SecA (Escherichia coli (strain K12)) (UniProt P10408). The assay is described as follows: Assay to Identify E. coli SecA ATPase Inhibitors. Format: functional. Particulars: 30 µM.
Assay [2] has as its target T1, Ubiquitin-activating enzyme e1, putative (Leishmania donovani (strain BPK282A1)) (UniProt E9BSI1).
T1 sequence (whole entry): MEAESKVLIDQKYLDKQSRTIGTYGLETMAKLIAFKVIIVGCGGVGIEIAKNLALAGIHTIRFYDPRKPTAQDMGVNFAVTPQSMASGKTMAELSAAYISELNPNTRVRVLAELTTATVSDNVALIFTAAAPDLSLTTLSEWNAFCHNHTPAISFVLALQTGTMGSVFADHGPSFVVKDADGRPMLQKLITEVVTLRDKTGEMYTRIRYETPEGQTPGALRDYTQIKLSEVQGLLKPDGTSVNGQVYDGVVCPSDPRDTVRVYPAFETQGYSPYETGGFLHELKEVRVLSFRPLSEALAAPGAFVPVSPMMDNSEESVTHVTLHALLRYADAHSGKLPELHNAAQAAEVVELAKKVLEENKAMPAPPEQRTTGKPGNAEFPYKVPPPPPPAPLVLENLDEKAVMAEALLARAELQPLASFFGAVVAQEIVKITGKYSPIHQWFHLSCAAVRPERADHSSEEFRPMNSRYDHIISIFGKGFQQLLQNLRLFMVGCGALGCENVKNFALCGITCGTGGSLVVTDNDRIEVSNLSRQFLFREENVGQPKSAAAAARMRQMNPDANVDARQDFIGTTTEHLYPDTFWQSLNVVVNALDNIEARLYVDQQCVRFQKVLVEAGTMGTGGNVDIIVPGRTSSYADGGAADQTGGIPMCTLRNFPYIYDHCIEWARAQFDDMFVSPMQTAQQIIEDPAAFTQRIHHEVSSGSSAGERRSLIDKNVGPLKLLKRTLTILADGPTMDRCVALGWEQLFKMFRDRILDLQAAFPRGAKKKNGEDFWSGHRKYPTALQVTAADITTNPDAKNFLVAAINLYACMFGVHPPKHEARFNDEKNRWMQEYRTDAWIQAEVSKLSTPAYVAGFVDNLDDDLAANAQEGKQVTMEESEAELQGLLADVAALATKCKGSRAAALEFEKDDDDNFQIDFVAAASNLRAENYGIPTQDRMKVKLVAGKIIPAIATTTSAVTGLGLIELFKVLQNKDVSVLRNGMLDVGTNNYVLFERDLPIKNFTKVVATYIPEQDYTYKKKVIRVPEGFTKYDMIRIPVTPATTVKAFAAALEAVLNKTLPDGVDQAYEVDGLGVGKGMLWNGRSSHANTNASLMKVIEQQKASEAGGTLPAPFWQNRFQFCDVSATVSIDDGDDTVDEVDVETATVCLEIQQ
The assay is described as follows: Leishmania donovani Ubiquitin Activating Enzyme (LdE1). Format: functional. Particulars: 30 µM.

For assay [3], the target named is AMP-activated protein kinase, AMPK (Homo sapiens) (UniProt P54646+O43741+P54619+Q9UGJ0+Q9Y478+Q13131+Q9UGI9). The assay is described as follows: AMP-dependent Kinase enzyme assay. An in vitro enzyme assay that detects ADP turnover that is directly proportional to AMPK activity. This uses naive AMPK that is activated during the assay with MK-8722. Type of assay: functional. The conditions noted are these: 30 µM.

Assay [4] concerns the target Sialic acid-binding Ig-like lectin 9 (Homo sapiens) (UniProt Q9Y336). The assay is described as follows: Hs-Siglec9 ALPHAscreen SOP 20170721. The conditions noted are these: 10 µM.
The test system of another assay is Trypanosoma cruzi. The assay can be described thus: Trypanosoma cruzi phosphomannomutase and mannose-1-phosphate guanylyltransferase assay. Type of assay: functional. Particulars: 10 µM.
Assay [5] concerns the target T2, Arginase-2, mitochondrial (Homo sapiens) (UniProt P78540).
T2 sequence (whole entry): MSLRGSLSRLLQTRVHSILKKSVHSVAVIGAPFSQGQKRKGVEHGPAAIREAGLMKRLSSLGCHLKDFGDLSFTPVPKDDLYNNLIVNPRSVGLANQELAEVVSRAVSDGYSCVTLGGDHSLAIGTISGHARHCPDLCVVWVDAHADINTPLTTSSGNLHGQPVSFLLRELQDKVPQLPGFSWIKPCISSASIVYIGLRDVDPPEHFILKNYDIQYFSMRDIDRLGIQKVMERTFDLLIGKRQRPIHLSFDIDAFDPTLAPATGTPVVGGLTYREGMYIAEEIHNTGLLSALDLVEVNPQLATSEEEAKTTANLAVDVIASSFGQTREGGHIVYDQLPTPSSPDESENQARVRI
The assay can be described thus: in vitro enzyme assay to detect the production of urea directly proportional to the activity of Arginase II. Also: in the data most compounds retested in dose-response had high values. Particulars: 33.3 µM. Type of assay: functional.

Assay [6] deals with T3, Proteasome subunit beta (Trypanosoma cruzi) (UniProt O96673).
T3 sequence (whole entry): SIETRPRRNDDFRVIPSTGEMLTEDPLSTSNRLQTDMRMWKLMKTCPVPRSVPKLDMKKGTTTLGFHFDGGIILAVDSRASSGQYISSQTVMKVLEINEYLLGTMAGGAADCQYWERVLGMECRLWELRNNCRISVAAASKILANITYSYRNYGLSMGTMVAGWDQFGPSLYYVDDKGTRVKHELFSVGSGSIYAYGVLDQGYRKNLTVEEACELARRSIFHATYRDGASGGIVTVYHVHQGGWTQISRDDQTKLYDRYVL
The assay is described as follows: Trypanosoma cruzi proteasome chymotrypsin-like activity (TcProtChymo) assay. Also: in the data most compounds retested in dose-response had high values. Format: functional. The conditions noted are these: 9.37 µM.

The species entered for the next assay is Homo sapiens. The assay can be described thus: To identify inhibition of the IFN signalling (Jak-Stat) pathway via expression of an eGFP reporter gene under the control of an IFN-stimulated response element (ISRE) containing MxA promoter. Format: functional. The conditions noted are these: 30 µM. (In general: Reporter assays use an easily measured gene product as a stand-in for the process of interest.)

Assay [7] deals with T4, Tyrosyl-tRNA synthetase, putative (Trypanosoma cruzi (strain CL Brener)) (UniProt Q4DSP6).
T4 sequence (whole entry): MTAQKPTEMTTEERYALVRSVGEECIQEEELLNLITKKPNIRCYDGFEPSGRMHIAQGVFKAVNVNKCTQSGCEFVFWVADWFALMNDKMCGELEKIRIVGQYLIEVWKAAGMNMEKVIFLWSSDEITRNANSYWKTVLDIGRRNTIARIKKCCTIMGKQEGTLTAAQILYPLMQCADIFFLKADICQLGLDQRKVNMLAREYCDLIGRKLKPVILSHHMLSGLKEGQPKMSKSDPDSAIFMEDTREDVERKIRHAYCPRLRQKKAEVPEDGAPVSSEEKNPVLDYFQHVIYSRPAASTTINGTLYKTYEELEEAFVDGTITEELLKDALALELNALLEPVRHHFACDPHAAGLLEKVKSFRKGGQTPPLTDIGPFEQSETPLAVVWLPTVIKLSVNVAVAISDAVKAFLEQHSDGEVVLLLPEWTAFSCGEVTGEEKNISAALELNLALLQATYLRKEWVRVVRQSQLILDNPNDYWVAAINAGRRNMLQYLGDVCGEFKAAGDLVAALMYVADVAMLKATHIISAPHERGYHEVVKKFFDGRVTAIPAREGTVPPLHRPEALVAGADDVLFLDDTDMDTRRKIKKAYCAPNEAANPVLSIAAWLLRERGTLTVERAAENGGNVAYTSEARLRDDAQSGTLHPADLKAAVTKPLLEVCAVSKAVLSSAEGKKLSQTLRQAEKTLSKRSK
The assay is described as follows: Trypanosoma cruzi tyrosyl tRNA synthetase (TcYRS) _High Tyrosine SOP. Also: in the data most compounds retested in dose-response had high values. Format: functional. Particulars: 30 µM.

Assay [8] has as its target T4, Tyrosyl-tRNA synthetase, putative (Trypanosoma cruzi (strain CL Brener)). The assay can be described thus: Trypanosoma cruzi tyrosyl tRNA synthetase (TcYRS) SOP. Format: functional. Particulars: 30 µM.
The target in assay [9] is Chromo domain-containing protein 1 (Saccharomyces cerevisiae (strain ATCC 204508 / S288c) (Baker's yeast)) (UniProt P32657). The assay is described as follows: ScCHD-1 Enzyme Inhibition Assay. Also: in the data most compounds retested in dose-response had high values. Particulars: 30 µM. Format: functional.
Chain of Chromo domain-containing protein 1 (Saccharomyces cerevisiae (strain ATCC 204508 / S288c) (Baker's yeast)) (P32657 whole entry, the tested form may be a part): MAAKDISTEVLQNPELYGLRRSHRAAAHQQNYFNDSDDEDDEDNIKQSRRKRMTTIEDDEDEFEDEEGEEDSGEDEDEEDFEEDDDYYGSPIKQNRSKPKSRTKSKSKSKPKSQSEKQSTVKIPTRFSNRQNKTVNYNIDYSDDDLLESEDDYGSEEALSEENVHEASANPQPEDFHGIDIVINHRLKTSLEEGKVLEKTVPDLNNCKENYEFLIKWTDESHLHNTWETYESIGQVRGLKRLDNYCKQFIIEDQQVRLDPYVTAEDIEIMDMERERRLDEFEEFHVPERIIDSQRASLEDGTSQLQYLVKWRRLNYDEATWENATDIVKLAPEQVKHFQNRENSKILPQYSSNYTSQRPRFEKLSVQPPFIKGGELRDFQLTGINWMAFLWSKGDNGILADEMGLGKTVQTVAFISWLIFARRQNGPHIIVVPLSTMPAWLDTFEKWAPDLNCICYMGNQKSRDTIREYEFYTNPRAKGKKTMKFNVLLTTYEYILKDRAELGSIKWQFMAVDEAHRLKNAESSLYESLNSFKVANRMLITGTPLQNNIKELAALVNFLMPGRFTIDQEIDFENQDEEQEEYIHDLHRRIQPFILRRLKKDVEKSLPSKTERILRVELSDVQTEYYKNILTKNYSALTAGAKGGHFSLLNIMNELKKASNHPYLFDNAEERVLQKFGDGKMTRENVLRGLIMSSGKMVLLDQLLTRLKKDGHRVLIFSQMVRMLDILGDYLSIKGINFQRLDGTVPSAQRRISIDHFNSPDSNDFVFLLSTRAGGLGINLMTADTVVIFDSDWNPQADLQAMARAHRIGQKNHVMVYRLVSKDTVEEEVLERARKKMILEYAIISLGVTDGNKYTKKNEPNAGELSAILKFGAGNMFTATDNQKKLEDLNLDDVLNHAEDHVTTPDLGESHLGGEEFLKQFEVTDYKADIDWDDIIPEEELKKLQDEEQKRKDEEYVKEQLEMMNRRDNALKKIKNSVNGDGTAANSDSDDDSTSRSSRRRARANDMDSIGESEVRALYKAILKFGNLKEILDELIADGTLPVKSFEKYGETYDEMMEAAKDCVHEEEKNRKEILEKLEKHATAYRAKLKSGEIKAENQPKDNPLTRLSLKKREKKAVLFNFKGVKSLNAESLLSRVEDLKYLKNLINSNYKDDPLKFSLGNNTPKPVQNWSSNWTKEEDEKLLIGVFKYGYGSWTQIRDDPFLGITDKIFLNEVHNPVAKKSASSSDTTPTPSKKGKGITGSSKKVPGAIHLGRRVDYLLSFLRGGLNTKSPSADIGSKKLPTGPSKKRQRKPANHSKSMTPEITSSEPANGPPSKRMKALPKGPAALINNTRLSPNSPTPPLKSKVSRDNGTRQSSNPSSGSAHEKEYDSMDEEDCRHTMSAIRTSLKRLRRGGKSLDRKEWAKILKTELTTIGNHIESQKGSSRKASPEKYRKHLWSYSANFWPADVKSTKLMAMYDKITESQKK

Chain of Protein translocase subunit SecA (Escherichia coli (strain K12)) (P10408 whole entry): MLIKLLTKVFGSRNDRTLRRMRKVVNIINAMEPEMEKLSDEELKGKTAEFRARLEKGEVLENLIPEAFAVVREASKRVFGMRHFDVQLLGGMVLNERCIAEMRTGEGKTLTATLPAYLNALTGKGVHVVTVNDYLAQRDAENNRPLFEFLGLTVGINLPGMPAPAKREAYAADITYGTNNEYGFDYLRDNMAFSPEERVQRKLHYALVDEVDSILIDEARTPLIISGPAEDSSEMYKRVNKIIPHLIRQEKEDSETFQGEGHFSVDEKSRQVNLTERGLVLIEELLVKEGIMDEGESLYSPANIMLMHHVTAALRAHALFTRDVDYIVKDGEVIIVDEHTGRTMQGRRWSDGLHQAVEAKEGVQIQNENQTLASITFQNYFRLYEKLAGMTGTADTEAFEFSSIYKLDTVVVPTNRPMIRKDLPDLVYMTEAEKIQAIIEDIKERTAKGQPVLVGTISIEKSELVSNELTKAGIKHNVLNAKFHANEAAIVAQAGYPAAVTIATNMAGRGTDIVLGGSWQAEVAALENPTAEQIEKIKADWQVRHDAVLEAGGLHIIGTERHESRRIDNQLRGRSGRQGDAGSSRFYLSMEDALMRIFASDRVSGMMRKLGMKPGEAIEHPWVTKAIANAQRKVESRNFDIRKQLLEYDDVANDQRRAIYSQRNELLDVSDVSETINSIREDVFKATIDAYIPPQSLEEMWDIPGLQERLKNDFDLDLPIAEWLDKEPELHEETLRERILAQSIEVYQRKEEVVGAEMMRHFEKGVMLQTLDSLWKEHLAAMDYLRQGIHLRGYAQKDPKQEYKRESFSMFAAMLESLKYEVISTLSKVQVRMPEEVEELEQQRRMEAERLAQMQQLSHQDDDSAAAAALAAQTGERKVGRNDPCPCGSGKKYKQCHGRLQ
Chain of Sialic acid-binding Ig-like lectin 9 (Homo sapiens) (Q9Y336 whole entry): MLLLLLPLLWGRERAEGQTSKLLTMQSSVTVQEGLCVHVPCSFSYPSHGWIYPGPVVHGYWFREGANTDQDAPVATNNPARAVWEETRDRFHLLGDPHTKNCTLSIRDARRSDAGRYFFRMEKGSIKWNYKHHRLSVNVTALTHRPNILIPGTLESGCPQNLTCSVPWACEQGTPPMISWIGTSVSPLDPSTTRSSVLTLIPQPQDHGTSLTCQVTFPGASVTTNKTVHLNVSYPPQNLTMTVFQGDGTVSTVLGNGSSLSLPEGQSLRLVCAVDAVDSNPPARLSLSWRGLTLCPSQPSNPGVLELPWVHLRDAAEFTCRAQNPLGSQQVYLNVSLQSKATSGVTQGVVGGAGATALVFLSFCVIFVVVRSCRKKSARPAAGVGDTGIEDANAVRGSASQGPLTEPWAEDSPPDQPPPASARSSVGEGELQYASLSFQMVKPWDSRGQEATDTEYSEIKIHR

As to `Cc1cnn(CC2CN(Cc3nc4ccccc4nc3C)CCO2)c1` (stereo unspecified), the Percent Effect in assay [1] is -4.61%; in assay [2], 2.6%; in assay [3], -4.31%; in [4], -1.3%; in the assay on Trypanosoma cruzi it was 6.56%; in assay [5], -4%. The Percent Effect in [6] was 7.52%; in the assay filed under Homo sapiens, -8.59%; in assay [7], 9.52%; in assay [8], 14.1%; in assay [9], -22.4%.
`Cc1nc(O)c2nnn(C[C@H]3CCCN3C(=O)CCC3CCCC3)c2n1`: the Percent Effect in assay [1] is -1.52%; in assay [2], -4.05%; in assay [3] it was 9.5%; in assay [4], -1.58%; with Trypanosoma cruzi it was -1.78%; in assay [5] it was -1.62%. In addition, the Percent Effect in [6] is 2.5%; in the assay filed under Homo sapiens, -0.726%; in [7] it was -1.07%; in [8], -1.3%; in assay [9], 13.7%.
On to `O=C(c1cnccn1)N1CCOC2(CCN(Cc3ccsc3)CC2)C1`, for which the Percent Effect in assay [1] was -1.55%; in assay [2], 0%; in assay [3] it was 2.03%; in assay [4], 7.22%; in the assay with Trypanosoma cruzi it was 1.16%; in assay [5] it was -52.1%. For the same compound, the Percent Effect in assay [6] is 0%; in the assay filed under Homo sapiens it was -18.7%; in [7], 2.08%; in assay [8], 2.5%; in [9] it was -4.34%.
As to `COCC(=O)N1CCCC1c1ccnc(Nc2cnccn2)n1` (stereo unspecified), the Percent Effect is -3.17% in assay [1]; 12.2% in assay [2]; 9.2% in [3]; 8.04% in assay [4]; -0.395% with Trypanosoma cruzi; 0.232% in assay [5]. Moreover, the Percent Effect in [6] was 10.3%; in the assay filed under Homo sapiens, -10.9%; in assay [7] it was 12.9%; in assay [8], 22.1%; in assay [9], -7.89%.
Consider `O=C(Nc1cnn(CCN2CCOCC2)c1)c1ccccc1O`, for which the Percent Effect is -4.19% in assay [1]; 26.3% in assay [2]; -17.4% in assay [3]; 2.22% in assay [4]; 3.57% in the assay on Trypanosoma cruzi; 4.6% in assay [5]. Besides, the Percent Effect in [6] was 16.9%; in the assay listed under Homo sapiens it was -2.35%; in [7], 6.37%; in assay [8], 19.5%; in assay [9], -12.5%.
Turning to `COc1cccc(OCCNCc2c(C)nn(C)c2N(C)C)c1`, the Percent Effect was -5.35% in assay [1]; 5.26% in assay [2]; -9.94% in assay [3]; 10.1% in assay [4]; 1.5% in the assay on Trypanosoma cruzi; 1.92% in [5]. Also, the Percent Effect in [6] is 7.69%; in the assay filed under Homo sapiens, -12%; in assay [7], 4.41%; in [8], 19.5%; in assay [9], -8.18%.
As to `Cc1cc(C)n(CC2CN(CCOc3cccc(C#N)c3)CCO2)n1` (stereo unspecified), the Percent Effect in [1] was -6.03%; in assay [2], 13.2%; in [3], -3.15%; in assay [4], -7.82%; in the assay on Trypanosoma cruzi, -1.21%; in assay [5] it was -0.719%. The Percent Effect in [6] was 1.44%; in the assay listed under Homo sapiens, 6.94%; in [7], 7.39%; in assay [8] it was -6.17%; in assay [9] it was -0.144%.
Regarding `Cc1cc(C)c(CNC(=O)NCc2ccc3c(c2)CCC3)c(=O)[nH]1`, the Percent Effect is -1.46% in [1]; 10.5% in assay [2]; -2.73% in [3]; 4% in assay [4]; -3.38% in the assay with Trypanosoma cruzi; 4.6% in assay [5]. Further, the Percent Effect in [6] turned out to be 6.85%; in the assay listed under Homo sapiens it was 4.84%; in assay [7], 5.39%; in [8] it was 0%; in assay [9], 0.252%.
Turning to `NC(=O)NCC1CCCCN1C(=O)c1cccc(C(F)(F)F)c1` (stereo unspecified), the Percent Effect was -6.54% in assay [1]; 21.1% in assay [2]; -2.74% in assay [3]; 13.3% in assay [4]; 4.95% in the assay with Trypanosoma cruzi; -6.47% in assay [5]. The Percent Effect was 2.79% in assay [6]; -1.19% in the assay filed under Homo sapiens; 5.42% in [7]; 16.1% in assay [8]; -9.06% in assay [9].
For `O=S(=O)(NCC1CCOc2ccccc2C1)N1CCOCC1` (stereo unspecified), the Percent Effect in assay [1] is -5.96%; in assay [2] it was 15.6%; in assay [3] it was 1.72%; in [4], 13.8%; in the assay on Trypanosoma cruzi, 3.83%; in assay [5], -1.38%. The Percent Effect is 11.8% in [6]; 6.21% in the assay filed under Homo sapiens; 3.23% in assay [7]; 13.6% in [8]; 1.35% in assay [9].
In the case of `O=C(NCCNc1ncccn1)N1CCN(Cc2cccnc2)CC1`, the Percent Effect in assay [1] is -10.3%; in [2], 13.5%; in assay [3], -7.65%; in assay [4], 22.9%; with Trypanosoma cruzi, 10.5%; in assay [5] it was -16%. The Percent Effect is 6.13% in assay [6]; 2.94% in the assay listed under Homo sapiens; 7.39% in assay [7]; 23.5% in [8]; -14.1% in assay [9].
